The values that follow come from PubChem BioAssay.

The nature of assay [1]: inhibitors of TNFa-induced NFkB p65 translocation, primary screen, imaging, HUVEC, MLSMR starter and 10KST1 sets (AID 438;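 active = inhibition above 20% together with a positive visual image hit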;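 note: compound added about 3h40 before a 20 min TNFalpha stimulation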;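 for inhibition: signal is the nuclear over cytoplasmic p65 intensity ratio per well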). To be noted: HUVEC TNFa-induced p65 nuclear translocation; cell count: measured here: nuclei count (cytotoxicity indicator), at 2.08 µM unless noted; inhibition: at 2 µM, stronger effect = higher value unless noted.
The nature of assay [2]: endothelial E-selectin expression blockers – imaging, HUVEC, immunofluorescence, MLSMR starter and 10KST1 sets, primary screen (AID 487;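 active = visually confirmed hit in the image check and inhibition above 20%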;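 for inhibition: signal is fraction of cell area covered by stained E-selectin grains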;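 for nuclei count: 100% = median nuclei count of all wells on the same plate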). To be noted: HUVEC TNFalpha-induced E-selectin immunofluorescence imaging, at 2 µM; inhibition: stronger effect = higher value; nuclei count: measured here: cell number, toxicity.
Assay [3] in a line: Primary imaging screen for DUSP6 inhibitors that restore phospho-Erk in transfected HeLa cells, chemical complementation (AID 609;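 active = compounds giving at least 50% inhibition in the cell-based MKP-3 phosphatase rescue imaging test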;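 for inhibition: phospho-Erk level distribution per well compared with pooled transfected vehicle control wells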). To be noted: HeLa MKP-3 transfected, phospho-Erk imaging KS statistic, at 10 µM.
The target of assay [4] is Dual specificity protein phosphatase 6 (Homo sapiens) (UniProt Q16828). Described as above. The note with it: HeLa MKP-3 transfected, phospho-Erk imaging KS statistic, at 10 µM, stronger effect = higher value.
For assay [5], the target named is Voltage-gated potassium channel subunit beta-2 (Rattus norvegicus) (UniProt P62483). Nature of the assay: inhibitors of rat Kvbeta2 reductase activity – biochemical, NADPH fluorescence, primary screen (AID 622;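 active = fluorescence slope higher than the sample average by over 3 SD, cut at about -0.22 in these data, passing the limit was not always enough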;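 note: slope of raw intensity against log time taken from 70 to 1610 s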). To be noted: recombinant KvBeta, 4-cyanobenzaldehyde reduction, at 10 µM, stronger effect = higher value.
Assay [6] has the same target. Briefly: enhancers of rat Kvbeta2 NADPH turnover – biochemical, NADPH fluorescence, primary screen (AID 623).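 Note: fluorescence intensity change per second fitted from 20 to 320 s.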 The note with it: Recombinant KvBeta, NADPH fluorescence decrease slope, 10 min; at 10 µM; stronger effect = lower value.
Assay [7] has as its target Muscarinic acetylcholine receptor M4 (Homo sapiens) (UniProt P08173). Nature of the assay: M4-linked GIRK flux change, two-sided – cell-based, HEK293 M4/GIRK, thallium flux, BTC-AM, M4 allosteric agonist project, primary screen (AID 625;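 active = fluorescence slope after compound addition differing from the mean of all tested samples at 99.7% confidence, mostly higher but some lower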;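 note: thallium influx through GIRK channels coupled to M4 in HEK293 cells with BTC-AM dye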). To be noted: at 10 µM, actives lie on both sides.
Assay [8] is described as follows: inhibitors of larval lipid processing in zebrafish, primary screen, whole organism, PED6 fluorescence, gall bladder and intestine (AID 686;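 active = a full or partial loss of lipid-probe fluorescence in the fish gall bladder, intestine or both, judged by eye; inactive = no fluorescence loss, or compound toxic to the fish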;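 note: larvae 5 to 7 days old with five fish per well; signal comes from phospholipase A2 cleavage of quenched PED6 carried via bile; overnight exposure to compound and PED6 before scoring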). To be noted: Zebrafish larvae PED6 lipid processing, fluorescence scoring.
A short description of assay [9]: loss of swimming-algae plug formation – whole organism, Chlamydomonas reinhardtii, WT vs cilia-less mutant, absorbance, 96-well, primary screen (AID 463189;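 active = inhibition at or above 50% relative to wild type and mutant plate controls; inactive = inhibition below 50%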;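 note: 0% = wild type cc124 cells in DMSO and 100% = ciliumless bld1 mutant cells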). To be noted: Chlamydomonas reinhardtii gravitaxis, OD600 absorbance, 2 days; at 10 µM; stronger effect = higher value.
A short description of assay [10]: reduction of polyQ htt aggregates in cells – imaging, exon1htt(103Q)mCFP cells, high-content imaging, primary screen (AID 483;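 active = visual image review flags a hit and inhibition of aggregation exceeds 20%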;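 note: compound exposure lasted 3 days before fixation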;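 for nuclei count: percent of the per-plate median nuclei count of sample wells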). To be noted: exon1htt(103Q)mCFP cell line, aggregate imaging, at 2 µM; inhibition of aggregation: stronger effect = higher value; nuclei count: measured here: cell count, toxicity.
Assay [11] deals with Alpha-2C adrenergic receptor (Homo sapiens) (UniProt P18825). Briefly: compounds altering alpha2C-coupled GIRK flux – cell-based, HEK293 alpha2C/GIRK1/2, thallium flux, primary screen (AID 624;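 active = fluorescence slope after compound addition differing from the mean of all screened samples at 99.7% confidence, in either direction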;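 note: slope of fluorescence ratio to pre-addition baseline per second over 15 to 24 s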). The note with it: thallium flux BTC fluorescence, at 10 µM, actives lie on both sides.
Assay [12] is described as follows: blockers of RIG-like receptor reporter activation – cell-based, Sendai virus stimulus, luciferase, 10K MLSCN set, TLR/RLR signaling modifier project, primary screen (AID 602276;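 active = inhibition at or above 50% at 10 µM; inactive = inhibition below 50%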;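 note: firefly luciferase from ISG56 promoter only with Renilla not read in this screen; 0% = Sendai virus plus DMSO and 100% = medium plus DMSO without virus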). The note with it: HEK293 RL24 IRF3 luciferase reporter, at 10 µM, stronger effect = higher value. For orientation: Reporter assays use an easily measured gene product as a stand-in for the process of interest.

Assay [13] is described as follows: TLR3 IRF3 reporter activation blockers – cell-based, poly I:C stimulus, luciferase, 10K MLSCN set, primary screen (AID 602277;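 active = inhibition of the reporter signal at or above 50%; inactive = inhibition below 50%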). The note with it: HEK293-TLR3 RL24 IRF3 luciferase reporter, at 10 µM, stronger effect = higher value.
[14] abbreviates: measured here: cell density z-score.
The mark [15] stands for this setting: measured here: nuclear c-Myc green intensity z-score.
Setting [16] is: measured here: nuclear pErk red intensity z-score, stronger effect = higher value.

SMILES strings stand for the structures. Active and inactive are the calls of the source.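 Rule for the calls, unless noted: active = NADPH fluorescence slope more negative than the mean of all samples by about 3 SD, 99.7% confidence; inactive = the rest.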

Muscarinic acetylcholine receptor M4 (Homo sapiens), sequence (P08173 whole entry, looked up): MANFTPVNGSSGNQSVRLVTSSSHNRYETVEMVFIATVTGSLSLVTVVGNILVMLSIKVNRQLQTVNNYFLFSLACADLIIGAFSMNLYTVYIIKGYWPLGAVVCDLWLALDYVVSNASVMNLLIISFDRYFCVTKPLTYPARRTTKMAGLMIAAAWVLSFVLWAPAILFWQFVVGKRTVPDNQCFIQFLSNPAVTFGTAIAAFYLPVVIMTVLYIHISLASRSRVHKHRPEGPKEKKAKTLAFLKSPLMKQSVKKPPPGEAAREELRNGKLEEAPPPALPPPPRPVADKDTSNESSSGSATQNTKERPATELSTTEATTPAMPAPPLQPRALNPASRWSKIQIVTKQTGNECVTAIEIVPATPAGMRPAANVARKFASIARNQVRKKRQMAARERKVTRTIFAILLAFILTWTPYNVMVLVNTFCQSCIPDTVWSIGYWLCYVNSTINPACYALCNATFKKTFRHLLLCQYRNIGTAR
Dual specificity protein phosphatase 6 (Homo sapiens), sequence (Q16828 whole entry, looked up): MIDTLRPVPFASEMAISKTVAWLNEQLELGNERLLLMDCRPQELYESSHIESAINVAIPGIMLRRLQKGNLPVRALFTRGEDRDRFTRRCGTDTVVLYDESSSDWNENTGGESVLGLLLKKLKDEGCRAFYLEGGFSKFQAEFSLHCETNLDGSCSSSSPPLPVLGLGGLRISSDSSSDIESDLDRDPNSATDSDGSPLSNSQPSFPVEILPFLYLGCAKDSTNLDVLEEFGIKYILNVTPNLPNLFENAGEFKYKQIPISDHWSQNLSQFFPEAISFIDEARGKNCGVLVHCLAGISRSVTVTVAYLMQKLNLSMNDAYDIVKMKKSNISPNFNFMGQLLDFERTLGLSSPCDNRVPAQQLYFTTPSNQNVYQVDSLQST
Voltage-gated potassium channel subunit beta-2 (Rattus norvegicus), sequence (P62483 whole entry, looked up): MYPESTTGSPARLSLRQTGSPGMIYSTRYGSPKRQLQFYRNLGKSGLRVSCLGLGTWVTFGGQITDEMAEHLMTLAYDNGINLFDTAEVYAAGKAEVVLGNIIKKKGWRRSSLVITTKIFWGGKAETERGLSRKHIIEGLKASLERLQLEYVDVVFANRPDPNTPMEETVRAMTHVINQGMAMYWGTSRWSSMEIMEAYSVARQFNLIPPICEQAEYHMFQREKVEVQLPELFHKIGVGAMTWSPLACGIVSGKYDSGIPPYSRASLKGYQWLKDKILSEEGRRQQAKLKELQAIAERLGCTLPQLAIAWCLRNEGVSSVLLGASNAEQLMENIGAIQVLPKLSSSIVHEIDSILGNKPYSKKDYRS
Alpha-2C adrenergic receptor (Homo sapiens), sequence (P18825 whole entry, looked up): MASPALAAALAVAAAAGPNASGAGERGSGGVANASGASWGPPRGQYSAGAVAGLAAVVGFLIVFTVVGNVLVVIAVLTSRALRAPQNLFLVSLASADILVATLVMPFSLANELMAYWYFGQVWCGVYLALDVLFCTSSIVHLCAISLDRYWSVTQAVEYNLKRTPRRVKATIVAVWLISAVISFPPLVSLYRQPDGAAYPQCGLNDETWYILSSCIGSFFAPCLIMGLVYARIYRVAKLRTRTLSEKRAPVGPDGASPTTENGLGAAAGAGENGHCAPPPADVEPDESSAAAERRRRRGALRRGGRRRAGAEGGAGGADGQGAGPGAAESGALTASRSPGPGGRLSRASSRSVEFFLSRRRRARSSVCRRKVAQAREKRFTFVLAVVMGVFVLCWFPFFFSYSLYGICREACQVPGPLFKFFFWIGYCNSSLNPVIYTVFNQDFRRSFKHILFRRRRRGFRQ

As for `COC(=O)C(c1ccccc1)N1CCCCCC1` (centres undefined), the cell count in assay [1] stood at 730. Also, the inhibition in assay [1] was 0.3% (inactive); in assay [2], 20.3% (inactive); in assay [4], -11.4% (inactive); in assay [9], -6.36% (inactive). This molecule registered a nuclei count in [2] of 165%. For the same molecule, the z-score in [3] (setting [14]) is -0.512; in assay [3] (setting [15]) it was 1.36; in assay [3] (setting [16]), 1.38. Further, the figures for the fluorescence slope in [5] and in assay [7] were -0.406 (inactive) and 0.0047 (inactive), respectively. For the same molecule, the NADPH fluorescence slope in assay [6] was -3.5e-05 (inactive). For the same molecule, in assay [8], the call was inactive.

Molecule `Cn1c(O)c(C=NCCCNC2CCCCC2)c(=O)n(C)c1=O` registered a cell count in assay [1] of 420. For the same molecule, the inhibition in assay [1] was 1.2% (inactive); in assay [2] it was -81.5% (inactive); in assay [4] it was 26.5% (inactive); in assay [9] it was -2.14% (inactive). This molecule also had a nuclei count in [2] of 131%. Further, the z-score in assay [3] (setting [14]) was 0.261; in [3] (setting [15]), -0.315; in assay [3] (setting [16]) it was -0.515. Further, the fluorescence slope in assay [5] was -0.469 (inactive); in assay [7], 0.00413 (inactive). In assay [6], the NADPH fluorescence slope was -0.000127 (inactive). Further, the call in [8] was inactive.

With `Nc1c(C(=O)NCc2ccco2)c2nc3ccccc3nc2n1Cc1ccc(F)cc1`, the cell count in assay [1] is 678. For the same molecule, the inhibition in [1] was 12.5% (inactive); in assay [2] it was -9% (inactive); in [4], -7.67% (inactive); in assay [9], 34.8% (inactive). Moreover, in assay [2], the nuclei count was 108%. In addition, the z-score was 0.15 in assay [3] (setting [14]), 1.06 in assay [3] (setting [15]) and -0.878 in assay [3] (setting [16]). Further, the fluorescence slope is -0.236 (inactive) in assay [5] and 0.00698 (inactive) in assay [7]. In addition, the NADPH fluorescence slope in assay [6] is -1e-05 (inactive). Moreover, in assay [8], the call was inactive.

In turn, `OC(c1ccc(F)cc1)C(c1ccccc1)N1CCOCC1` (centres undefined) came in with a cell count in assay [1] of 679. The inhibition is 2.9% (inactive) in assay [1], 8% (inactive) in [2], -13.3% (inactive) in [4] and -7.5% (inactive) in [9]. This molecule came in with a nuclei count in assay [2] of 153%. For the same molecule, the results for the z-score in [3] (setting [14]), in [3] (setting [15]) and in assay [3] (setting [16]) were -0.0994, 1.62 and 0.344, respectively. The fluorescence slope was -0.427 (inactive) in assay [5] and 0.00525 (inactive) in [7]. The NADPH fluorescence slope in assay [6] is -3.5e-05 (inactive). Also, in assay [8], the call was inactive.

On to `Nc1ncc(P(=S)(N2CCOCC2)N2CCOCC2)s1`, for which, in assay [1], the cell count amounted to 452. The inhibition in [1] was -2.7% (inactive); in assay [2], -296% (inactive); in [4], 4.37% (inactive); in assay [9] it was 11.1% (inactive). The molecule also returned a nuclei count in [2] of 169%. The z-score in [3] (setting [14]) was -0.00628; in [3] (setting [15]) it was -0.183; in [3] (setting [16]), -1.06. The fluorescence slope in assay [5] is -0.461 (inactive); in assay [7], 0.00503 (inactive). Also, the NADPH fluorescence slope in [6] is -8.8e-05 (inactive). Besides, in [8], the molecule was classed as inactive.

As to `CN1C(=O)N(C)C(=O)C2(Cc3ccccc3N3CCOCC32)C1=O` (centres undefined), the cell count in [1] was 547. Besides, the inhibition in assay [1] was -5.7% (inactive); in assay [2] it was -43.9% (inactive); in assay [12], 16.2% (inactive); in assay [13], 24.6% (inactive). Also, the inhibition of aggregation in assay [10] is -30.5% (inactive). Moreover, the nuclei count in assay [10] turned out to be 92.5%; in [2], 148%. The fluorescence slope in assay [5] is -0.363 (inactive). Moreover, the NADPH fluorescence slope in [6] is 3.8e-05 (inactive). Moreover, the slope in [11] is 0.00653 (inactive).

Molecule `COC(=O)C(O)(c1ccc(NC(=O)c2ccco2)c(OC)c1)C(F)(F)F` (centres undefined) returned a cell count in [1] of 569. Further, the inhibition in assay [1] is 3.2% (inactive); in assay [2] it was 1% (inactive); in assay [4], -3.97% (inactive); in assay [9], 0.634% (inactive). The same molecule came in with a nuclei count in assay [2] of 152%. In addition, the results for the z-score in assay [3] (setting [14]), in assay [3] (setting [15]) and in assay [3] (setting [16]) were -0.555, 0.637 and 1.11, respectively. The figures for the fluorescence slope in [5] and in assay [7] were -0.43 (inactive) and 0.00513 (inactive), respectively. Moreover, the NADPH fluorescence slope in assay [6] was -5.3e-05 (inactive). Also, the call in assay [8] was inactive.

Broadly, the inhibition is the change of the read-out against control, counted positive when it falls.
